Experimental data taken from PubChem BioAssay (Tox21).
Records with an inconclusive call do not appear. Some structures have more than one record in an assay (separate samples or runs), and their calls can disagree. Active and inactive are the calls of the source. Calls follow the shape of the dose curve; as a rule, active = well fitted activation curve with a large enough effect in the repeat runs; inconclusive = weak or mixed curves, or effect the other way; inactive = no such curve, though single readings can be large or run the other way.

Biological target: Estrogen receptor (Homo sapiens) (UniProt P03372)
Assay: qHTS assay to identify small molecule agonists of the estrogen receptor alpha (ER-alpha) signaling pathway using the BG1 cell line (AID 743079); also: nearly all actives have a fitted effect of over 20% in size
Details: BG1Luc4E2 cells, ERE-luciferase agonist, 22 h; series mostly up to 70.3 µM; activation: at the top concentration
% is scaled to controls: 0 for no effect and ±100 for the full control effect; potency is read from the fitted curve at half-maximal effect.

Chain of Estrogen receptor (Homo sapiens) (P03372 whole entry, looked up): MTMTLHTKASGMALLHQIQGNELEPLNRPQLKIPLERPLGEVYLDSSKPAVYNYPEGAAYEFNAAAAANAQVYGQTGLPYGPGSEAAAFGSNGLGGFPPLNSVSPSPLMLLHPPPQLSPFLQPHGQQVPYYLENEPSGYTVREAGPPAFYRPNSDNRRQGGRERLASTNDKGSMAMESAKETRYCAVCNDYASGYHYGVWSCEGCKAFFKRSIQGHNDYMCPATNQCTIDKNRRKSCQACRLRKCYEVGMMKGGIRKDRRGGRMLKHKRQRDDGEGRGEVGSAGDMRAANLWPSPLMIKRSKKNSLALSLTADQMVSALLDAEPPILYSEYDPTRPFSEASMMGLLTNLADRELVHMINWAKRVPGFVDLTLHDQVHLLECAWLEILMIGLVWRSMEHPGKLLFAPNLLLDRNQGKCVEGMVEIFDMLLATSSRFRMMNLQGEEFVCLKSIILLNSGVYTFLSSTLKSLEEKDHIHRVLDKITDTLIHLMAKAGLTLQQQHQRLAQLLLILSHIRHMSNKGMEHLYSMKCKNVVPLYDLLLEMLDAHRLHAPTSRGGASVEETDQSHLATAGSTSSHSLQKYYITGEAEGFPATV

Structure (SMILES)	activation	Potency
CCCCCCCCCCCCCCC1CO1 (configuration not stated)	-4.34% (inactive)	
O=C(C(=O)c1ccc(Br)cc1)c1ccc(Br)cc1	4.18% [at 32.5 µM] (inactive)	
C=C(C)C(=O)OCCN(C)C	0.618% [at 95 µM] (inactive)	
CC(=O)N(O)CCCCCNC(=O)CCC(=O)N(O)CCCCCNC(=O)CCC(=O)N(O)CCCCCN	-16.5% [at 32.5 µM] (inactive)	
Nc1nc(N)c2nc(CNc3ccc(C(=O)N[C@@H](CCC(=O)O)C(=O)O)cc3)cnc2n1		inactive
O=C(NN1CCCC1)NS(=O)(=O)c1ccc(Cl)cc1	-1.83% (inactive)	
N[C@H]1C(O)O[C@H](CO)[C@H](O)[C@@H]1O (some centres not stated)	-10.9% (inactive)	
C=CC[N+]1([C@H]2C[C@H]3[C@@H]4CC[C@H]5C[C@H](OC(C)=O)[C@@H](N6CCCCC6)C[C@]5(C)[C@H]4CC[C@]3(C)[C@H]2OC(=O)CC)CCCCC1	-0.16% (inactive)	
OCC1CC2CC1C1CCC(CO)C21 (configuration not stated)	-11.1% (inactive)	
Cn1c(=O)c2c(ncn2CC(O)CO)n(C)c1=O (configuration not stated)	-3.34% [at 32.5 µM] (inactive)	
CCOC(=O)CC(=O)c1cc(F)c(Cl)nc1Cl	-7.16% [at 95 µM] (inactive)	
O=C(O)COC(=O)Cc1ccccc1Nc1c(Cl)cccc1Cl	-0.57% [at 32.5 µM] (inactive)	
CCCCCCCCCCCCCCCBr	-0.817% (inactive)	
N#CCc1cccc(C(F)(F)F)c1	3.38% (inactive)	
CCCCOC(O)CC (configuration not stated)	-2.27% (inactive)	
C[C@H](CCC(=O)O)[C@H]1CC[C@H]2[C@@H]3[C@H](O)C[C@@H]4C[C@H](O)CC[C@]4(C)[C@H]3CC[C@]12C		inactive
CC[C@H](C)[C@H](N)C(=O)O	2.16% (inactive)	
CCCCCCc1ccc(N)cc1		21.7 µM (active)
CC(C)NCC(O)COc1ccc(CC(N)=O)cc1 (configuration not stated)	-8.3% (inactive)	

Structure (SMILES)	activation	Potency
COCCOCCOCCOCCOC	0.555% (inactive)	
C=C(C)C(=O)OC(C)C	10.8% (inactive)	
N#CCCNCCC#N	0.997% [at 95 µM] (inactive)	
NCCCOCCOCCOCCCN	-6.62% (inactive)	
CC(=O)NCCCS(=O)(=O)O		inactive
Cc1ccc(C(N)=O)cc1N	1.64% (inactive)	
O=C(O)C1CCC(C(=O)O)CC1 (configuration not stated)	-28.5% (inactive)	
Cc1ccccc1N=Nc1ccc(N=Nc2c(O)ccc3ccccc23)c(C)c1		8.41 µM (active)
CCOC(=S)SSC(=S)OCC		inactive
ClC(Cl)(Cl)c1ccc(C(Cl)(Cl)Cl)cc1	-9.12% (inactive)	
CCCCCCCCCO	-0.246% (inactive)	
CN(C)CCCOc1nn(Cc2ccccc2)c2ccccc12	-9.98% [at 32.5 µM] (inactive)	
CCOC(=O)CC(C)C	0.0626% (inactive)	
FC(F)(F)C(F)(F)C(F)(F)C(F)(F)C(F)(F)C(F)(F)CCI	-3.54% (inactive)	
CC(C(=O)O)c1ccc(-c2ccccc2)c(F)c1 (configuration not stated)		4.52 µM (active) and inactive
CCCc1ccccc1	0.664% (inactive)	
Cc1ncsc1CCO	0.426% (inactive)	
N=C(N=C(N)N)N1CCOCC1	-0.268% [at 32.5 µM] (inactive)	
